The values that follow come from ChEMBL document CHEMBL3988442, “University of Dundee, Small-Polar-MMV Screening Library” (2021).

Holding throughout (set-up): scale not given: direction of the effect not stated beside the values
Experiment [1] addresses Protein translocase subunit SecA (Escherichia coli (strain K12)) (UniProt P10408). Nature of the experiment: Assay to Identify E. coli SecA ATPase Inhibitors. In kind it is functional. The following applies: 30 µM.
Experiment [2] addresses T1, Ubiquitin-activating enzyme e1, putative (Leishmania donovani (strain BPK282A1)) (UniProt E9BSI1).
T1 sequence (whole entry): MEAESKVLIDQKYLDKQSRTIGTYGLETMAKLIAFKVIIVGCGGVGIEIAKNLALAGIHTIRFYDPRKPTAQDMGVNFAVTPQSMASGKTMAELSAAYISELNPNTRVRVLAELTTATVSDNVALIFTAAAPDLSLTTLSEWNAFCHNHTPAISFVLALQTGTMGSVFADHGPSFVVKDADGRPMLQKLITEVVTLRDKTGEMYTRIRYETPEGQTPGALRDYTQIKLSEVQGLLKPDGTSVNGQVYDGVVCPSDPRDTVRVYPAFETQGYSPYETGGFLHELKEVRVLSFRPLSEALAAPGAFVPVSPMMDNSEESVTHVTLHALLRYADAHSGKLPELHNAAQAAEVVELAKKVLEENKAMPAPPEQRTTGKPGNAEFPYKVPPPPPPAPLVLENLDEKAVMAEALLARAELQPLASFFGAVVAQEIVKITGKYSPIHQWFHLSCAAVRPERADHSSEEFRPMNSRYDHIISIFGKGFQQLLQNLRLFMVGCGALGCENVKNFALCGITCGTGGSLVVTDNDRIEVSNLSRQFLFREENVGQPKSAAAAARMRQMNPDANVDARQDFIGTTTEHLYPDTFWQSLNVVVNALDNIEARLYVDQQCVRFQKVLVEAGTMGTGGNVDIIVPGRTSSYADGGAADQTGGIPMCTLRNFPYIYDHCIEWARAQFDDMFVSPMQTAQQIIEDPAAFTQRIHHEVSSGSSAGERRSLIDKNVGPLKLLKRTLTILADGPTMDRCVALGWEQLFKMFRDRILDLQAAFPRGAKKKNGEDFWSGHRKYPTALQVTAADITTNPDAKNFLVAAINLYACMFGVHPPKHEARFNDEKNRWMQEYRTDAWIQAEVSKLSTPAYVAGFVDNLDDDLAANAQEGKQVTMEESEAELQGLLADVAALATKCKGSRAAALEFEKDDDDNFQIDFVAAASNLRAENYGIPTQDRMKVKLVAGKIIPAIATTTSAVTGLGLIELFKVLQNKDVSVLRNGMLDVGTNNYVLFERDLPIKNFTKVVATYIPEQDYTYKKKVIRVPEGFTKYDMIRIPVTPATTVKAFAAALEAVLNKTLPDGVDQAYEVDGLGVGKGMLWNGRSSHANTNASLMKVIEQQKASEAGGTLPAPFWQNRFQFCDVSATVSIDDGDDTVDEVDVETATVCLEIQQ
Nature of the experiment: Leishmania donovani Ubiquitin Activating Enzyme (LdE1). In kind it is functional. To be noted: 30 µM.

Experiment [3] concerns the target AMP-activated protein kinase, AMPK (Homo sapiens) (UniProt P54646+O43741+P54619+Q9UGJ0+Q9Y478+Q13131+Q9UGI9). Description: AMP-dependent Kinase enzyme assay. An in vitro enzyme assay that detects ADP turnover that is directly proportional to AMPK activity. This uses naive AMPK that is activated during the assay with MK-8722. In kind it is functional. The following applies: 30 µM.

The target in experiment [4] is Sialic acid-binding Ig-like lectin 9 (Homo sapiens) (UniProt Q9Y336). Description: Hs-Siglec9 ALPHAscreen SOP 20170721. The following applies: 10 µM.
Experiment [5] has as its system Trypanosoma cruzi. Nature of the experiment: Trypanosoma cruzi phosphomannomutase and mannose-1-phosphate guanylyltransferase assay. In kind it is functional. To be noted: 10 µM.
Experiment [6] deals with T2, Arginase-2, mitochondrial (Homo sapiens) (UniProt P78540).
T2 sequence (whole entry): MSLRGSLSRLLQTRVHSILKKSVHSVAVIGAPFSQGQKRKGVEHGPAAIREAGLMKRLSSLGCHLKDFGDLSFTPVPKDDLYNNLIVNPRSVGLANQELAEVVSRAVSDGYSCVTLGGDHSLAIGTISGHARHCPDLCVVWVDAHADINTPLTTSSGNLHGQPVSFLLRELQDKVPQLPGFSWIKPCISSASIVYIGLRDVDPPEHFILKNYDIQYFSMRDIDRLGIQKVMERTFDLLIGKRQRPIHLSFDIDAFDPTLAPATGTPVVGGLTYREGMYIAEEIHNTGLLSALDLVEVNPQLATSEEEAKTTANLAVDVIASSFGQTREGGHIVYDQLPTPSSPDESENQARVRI
Nature of the experiment: in vitro enzyme assay to detect the production of urea directly proportional to the activity of Arginase II. Note: in the data most compounds retested in dose-response had high values. To be noted: 33.3 µM. In kind it is functional.

For experiment [7], the target named is T3, Proteasome subunit beta (Trypanosoma cruzi) (UniProt O96673).
T3 sequence (whole entry): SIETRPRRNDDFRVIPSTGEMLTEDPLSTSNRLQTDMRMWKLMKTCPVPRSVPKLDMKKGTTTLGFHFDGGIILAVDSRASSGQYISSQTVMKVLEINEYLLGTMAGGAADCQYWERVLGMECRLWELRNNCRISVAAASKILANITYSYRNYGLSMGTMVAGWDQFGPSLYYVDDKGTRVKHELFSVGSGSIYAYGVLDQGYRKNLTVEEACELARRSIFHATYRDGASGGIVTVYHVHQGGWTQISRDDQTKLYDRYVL
Description: Trypanosoma cruzi proteasome chymotrypsin-like activity (TcProtChymo) assay. Note: in the data most compounds retested in dose-response had high values. In kind it is functional. To be noted: 9.37 µM.

The species entered for experiment [8] is Homo sapiens. Description: To identify inhibition of the IFN signalling (Jak-Stat) pathway via expression of an eGFP reporter gene under the control of an IFN-stimulated response element (ISRE) containing MxA promoter. In kind it is functional. To be noted: 30 µM. (Reporter assays use an easily measured gene product as a stand-in for the process of interest.)

The target of experiment [9] is T4, Tyrosyl-tRNA synthetase, putative (Trypanosoma cruzi (strain CL Brener)) (UniProt Q4DSP6).
T4 sequence (whole entry): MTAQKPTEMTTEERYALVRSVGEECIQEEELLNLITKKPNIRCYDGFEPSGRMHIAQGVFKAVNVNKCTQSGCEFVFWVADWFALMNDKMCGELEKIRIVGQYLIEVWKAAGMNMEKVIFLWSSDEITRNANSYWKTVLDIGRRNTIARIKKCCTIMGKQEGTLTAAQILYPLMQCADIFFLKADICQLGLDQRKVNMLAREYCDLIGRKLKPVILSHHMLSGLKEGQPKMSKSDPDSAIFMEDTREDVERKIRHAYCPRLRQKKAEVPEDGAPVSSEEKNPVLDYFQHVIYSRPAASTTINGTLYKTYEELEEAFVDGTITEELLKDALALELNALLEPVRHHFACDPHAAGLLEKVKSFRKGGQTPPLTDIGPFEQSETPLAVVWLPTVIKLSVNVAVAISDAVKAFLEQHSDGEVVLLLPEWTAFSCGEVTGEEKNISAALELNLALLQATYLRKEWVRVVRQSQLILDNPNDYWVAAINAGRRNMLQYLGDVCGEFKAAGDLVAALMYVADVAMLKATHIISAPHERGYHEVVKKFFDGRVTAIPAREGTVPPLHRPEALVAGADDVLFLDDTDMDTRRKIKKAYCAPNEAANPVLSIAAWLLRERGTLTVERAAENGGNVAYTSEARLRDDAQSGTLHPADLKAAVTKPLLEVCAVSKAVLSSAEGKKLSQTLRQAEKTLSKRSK
Description: Trypanosoma cruzi tyrosyl tRNA synthetase (TcYRS) _High Tyrosine SOP. Note: in the data most compounds retested in dose-response had high values. The following applies: 30 µM. In kind it is functional.

The target of experiment [10] is T4, Tyrosyl-tRNA synthetase, putative (Trypanosoma cruzi (strain CL Brener)). Nature of the experiment: Trypanosoma cruzi tyrosyl tRNA synthetase (TcYRS) SOP. In kind it is functional. The following applies: 30 µM.
Experiment [11] deals with Chromo domain-containing protein 1 (Saccharomyces cerevisiae (strain ATCC 204508 / S288c) (Baker's yeast)) (UniProt P32657). Description: ScCHD-1 Enzyme Inhibition Assay. Note: in the data most compounds retested in dose-response had high values. In kind it is functional. The following applies: 30 µM.

Each structure is given as a SMILES string. For some of these results: Entries with a potency or affinity are not part of this list.

Sialic acid-binding Ig-like lectin 9 (Homo sapiens), sequence (Q9Y336 whole entry): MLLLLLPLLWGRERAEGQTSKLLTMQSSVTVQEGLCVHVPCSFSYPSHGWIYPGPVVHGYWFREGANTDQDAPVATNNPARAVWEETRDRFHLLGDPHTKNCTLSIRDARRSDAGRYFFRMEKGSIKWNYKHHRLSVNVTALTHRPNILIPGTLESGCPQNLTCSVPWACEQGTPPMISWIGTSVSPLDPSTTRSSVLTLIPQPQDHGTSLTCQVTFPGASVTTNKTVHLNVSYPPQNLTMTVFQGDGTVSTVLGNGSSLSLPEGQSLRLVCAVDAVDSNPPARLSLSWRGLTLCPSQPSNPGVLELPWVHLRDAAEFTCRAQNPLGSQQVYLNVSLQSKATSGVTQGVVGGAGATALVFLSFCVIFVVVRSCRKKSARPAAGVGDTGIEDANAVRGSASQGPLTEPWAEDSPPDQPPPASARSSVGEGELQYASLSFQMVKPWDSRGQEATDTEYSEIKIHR
Chromo domain-containing protein 1 (Saccharomyces cerevisiae (strain ATCC 204508 / S288c) (Baker's yeast)), sequence (P32657 whole entry, the tested form may be a part): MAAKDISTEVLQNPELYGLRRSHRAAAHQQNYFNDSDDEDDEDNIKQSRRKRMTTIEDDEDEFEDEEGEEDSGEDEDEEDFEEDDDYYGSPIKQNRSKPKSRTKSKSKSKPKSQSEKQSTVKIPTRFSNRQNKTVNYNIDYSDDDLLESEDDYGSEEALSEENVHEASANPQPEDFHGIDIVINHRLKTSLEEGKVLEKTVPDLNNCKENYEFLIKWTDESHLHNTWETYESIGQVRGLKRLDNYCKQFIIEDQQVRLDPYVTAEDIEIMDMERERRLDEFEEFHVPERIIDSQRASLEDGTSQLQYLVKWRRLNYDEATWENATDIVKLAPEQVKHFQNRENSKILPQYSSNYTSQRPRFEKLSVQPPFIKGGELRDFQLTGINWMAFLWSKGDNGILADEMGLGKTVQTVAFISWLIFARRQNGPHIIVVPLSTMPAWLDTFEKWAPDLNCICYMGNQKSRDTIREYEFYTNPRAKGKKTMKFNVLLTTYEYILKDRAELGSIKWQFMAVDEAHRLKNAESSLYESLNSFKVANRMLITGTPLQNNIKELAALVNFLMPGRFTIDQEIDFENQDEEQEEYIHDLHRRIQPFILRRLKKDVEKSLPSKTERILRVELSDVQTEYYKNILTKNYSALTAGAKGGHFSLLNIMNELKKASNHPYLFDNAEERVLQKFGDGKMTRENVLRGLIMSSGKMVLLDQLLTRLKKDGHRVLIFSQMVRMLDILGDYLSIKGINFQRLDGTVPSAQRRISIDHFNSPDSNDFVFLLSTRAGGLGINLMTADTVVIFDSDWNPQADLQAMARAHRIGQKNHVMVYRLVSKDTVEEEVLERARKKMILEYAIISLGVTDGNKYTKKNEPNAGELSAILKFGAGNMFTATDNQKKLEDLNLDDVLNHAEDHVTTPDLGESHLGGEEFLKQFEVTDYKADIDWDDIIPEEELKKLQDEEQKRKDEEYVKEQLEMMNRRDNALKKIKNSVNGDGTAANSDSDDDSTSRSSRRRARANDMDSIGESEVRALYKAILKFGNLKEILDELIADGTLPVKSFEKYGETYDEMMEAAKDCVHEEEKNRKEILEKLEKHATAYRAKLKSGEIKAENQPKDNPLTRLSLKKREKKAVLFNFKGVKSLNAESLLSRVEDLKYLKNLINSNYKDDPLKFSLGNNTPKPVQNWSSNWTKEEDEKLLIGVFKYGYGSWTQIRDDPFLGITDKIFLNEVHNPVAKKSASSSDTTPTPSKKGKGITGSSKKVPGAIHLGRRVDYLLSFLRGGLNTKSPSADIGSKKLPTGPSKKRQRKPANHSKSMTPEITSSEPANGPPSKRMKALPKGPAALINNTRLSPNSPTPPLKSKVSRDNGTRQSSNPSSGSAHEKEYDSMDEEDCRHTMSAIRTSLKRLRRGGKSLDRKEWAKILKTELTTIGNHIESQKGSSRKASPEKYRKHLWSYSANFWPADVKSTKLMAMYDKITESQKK
Protein translocase subunit SecA (Escherichia coli (strain K12)), sequence (P10408 whole entry): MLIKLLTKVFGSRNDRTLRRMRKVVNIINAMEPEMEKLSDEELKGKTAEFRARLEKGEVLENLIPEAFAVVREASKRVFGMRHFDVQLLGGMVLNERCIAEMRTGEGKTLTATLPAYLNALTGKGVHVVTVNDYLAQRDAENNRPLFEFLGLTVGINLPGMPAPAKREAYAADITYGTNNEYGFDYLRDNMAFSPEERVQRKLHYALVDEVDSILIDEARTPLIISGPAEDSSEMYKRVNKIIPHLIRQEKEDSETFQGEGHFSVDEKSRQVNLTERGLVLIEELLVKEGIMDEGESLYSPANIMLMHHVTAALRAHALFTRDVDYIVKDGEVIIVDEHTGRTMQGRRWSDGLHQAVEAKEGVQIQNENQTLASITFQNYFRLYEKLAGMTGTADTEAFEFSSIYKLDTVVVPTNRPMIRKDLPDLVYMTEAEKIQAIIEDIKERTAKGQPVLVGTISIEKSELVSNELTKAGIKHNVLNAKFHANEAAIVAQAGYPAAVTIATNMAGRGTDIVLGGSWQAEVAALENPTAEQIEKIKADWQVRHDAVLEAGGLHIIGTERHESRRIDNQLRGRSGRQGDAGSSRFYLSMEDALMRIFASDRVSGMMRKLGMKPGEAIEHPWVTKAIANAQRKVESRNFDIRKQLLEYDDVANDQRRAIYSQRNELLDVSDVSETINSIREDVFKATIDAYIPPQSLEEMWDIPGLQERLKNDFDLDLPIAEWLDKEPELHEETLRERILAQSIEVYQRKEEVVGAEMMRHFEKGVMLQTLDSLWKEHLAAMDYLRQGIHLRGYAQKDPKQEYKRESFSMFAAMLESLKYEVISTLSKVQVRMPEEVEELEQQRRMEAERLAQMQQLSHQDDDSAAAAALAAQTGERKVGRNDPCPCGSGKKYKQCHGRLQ

For the compound `Cc1nc(C)n(C2CCCN(C(=O)c3csc(C(C)C)n3)C2)n1` (stereo not drawn), the Percent Effect in [1] is -5.33%; in experiment [2] it was 29.7%; in experiment [3], -10.5%; in experiment [4], 12.2%; in experiment [5], 8.4%; in experiment [6], -10.4%. Moreover, the Percent Effect was 8.83% in [7]; 14.5% in experiment [8]; 8.37% in [9]; 28.4% in experiment [10]; -17.4% in experiment [11].
`Cc1ccccc1-c1cc(C(=O)N2CCn3c(C)nnc3C2)[nH]n1`: the Percent Effect in [1] was -5.53%; in experiment [2] it was 10.5%; in experiment [3], -1.51%; in experiment [4] it was 3.48%; in experiment [5] it was 6.01%; in experiment [6], 0%. For the same compound, the Percent Effect in experiment [7] was 4.34%; in [8] it was 4.27%; in experiment [9] it was -0.49%; in experiment [10], 17.1%; in experiment [11], -10.8%.
Take `CCC(=O)N1CCCC1c1nccnc1Nc1ncccn1` (stereo not drawn): the Percent Effect in [1] is 0.559%; in experiment [2], -6.76%; in experiment [3], 18.4%; in experiment [4], 0.16%; in [5], -2.57%; in experiment [6] it was -0.232%. In addition, the Percent Effect in [7] was -6.24%; in experiment [8] it was -9.16%; in [9], 1.07%; in experiment [10], -3.9%; in experiment [11], -6.85%.
For the compound `CC1CCN(CCCNS(=O)(=O)c2cccc(F)c2)CC1`, the Percent Effect is -4.57% in experiment [1]; 7.79% in experiment [2]; 0.601% in [3]; 5.46% in experiment [4]; -2.46% in experiment [5]; -13.8% in experiment [6]. Further, the Percent Effect in experiment [7] was 0.166%; in experiment [8], -11.1%; in [9], 5.38%; in experiment [10] it was 13.6%; in experiment [11] it was -2.91%.
With `CC(C)c1nc(C2CCCN2CC(=O)N2CCNC2=O)no1` (stereo not drawn), the Percent Effect in [1] was -3.33%; in [2], 2.63%; in [3], -0.208%; in experiment [4] it was -4.56%; in [5], 5.26%; in experiment [6], 1.15%. Moreover, the Percent Effect was 1.34% in [7]; -5.94% in experiment [8]; -0.49% in experiment [9]; 4.88% in experiment [10]; -10.2% in experiment [11].
On to `O=C1COC2(CCN(Cc3ccoc3)CC2)CN1c1ccsc1`, for which the Percent Effect in experiment [1] was 0.00228%; in [2] it was 18.7%; in experiment [3], 6.94%; in [4], -2.69%; in experiment [5] it was -0.591%; in experiment [6] it was 1.63%. The Percent Effect was 14.4% in experiment [7]; -27.3% in experiment [8]; 7.45% in [9]; 11.5% in experiment [10]; -2.01% in [11].
As to `CC(C)c1ncncc1C(=O)N1CCN(Cc2cscn2)CC1`, the Percent Effect was -12.5% in experiment [1]; 13.5% in experiment [2]; -16% in [3]; 21.4% in [4]; 10.7% in experiment [5]; 2.03% in [6]. In addition, the Percent Effect in experiment [7] is 5.03%; in [8], 5.44%; in experiment [9], 6.93%; in [10], 23.2%; in experiment [11], -8.1%.
With `CCN1C(=O)C(C)(C)c2cc(NC(=O)c3ccco3)ccc21`, the Percent Effect was -5.66% in experiment [1]; 10.4% in [2]; 17.2% in [3]; 5.8% in experiment [4]; 1.48% in experiment [5]; -13.8% in experiment [6]. Besides, the Percent Effect in experiment [7] was determined as 12.7%; in [8], 19.7%; in experiment [9] it was 12.9%; in experiment [10], 21%; in experiment [11], 0.612%.
